# Test results reported in the supplement of paper PMC6411743.
# ± gives the standard deviation of the averaged measurements. Of roughly 6,200 targets only a part is listed; those with the largest changes were picked by preference.
# Legend:
# Assay in all cases: NP40-soluble protein abundance relative to vehicle (solubility fold change) (ratio); higher = more soluble protein in presence of AMP-PNP
# UniProt Q9BY77|Q9BY77-2 = target: T1, UniProt Q9BY77|Q9BY77-2
# T1 sequence (whole entry): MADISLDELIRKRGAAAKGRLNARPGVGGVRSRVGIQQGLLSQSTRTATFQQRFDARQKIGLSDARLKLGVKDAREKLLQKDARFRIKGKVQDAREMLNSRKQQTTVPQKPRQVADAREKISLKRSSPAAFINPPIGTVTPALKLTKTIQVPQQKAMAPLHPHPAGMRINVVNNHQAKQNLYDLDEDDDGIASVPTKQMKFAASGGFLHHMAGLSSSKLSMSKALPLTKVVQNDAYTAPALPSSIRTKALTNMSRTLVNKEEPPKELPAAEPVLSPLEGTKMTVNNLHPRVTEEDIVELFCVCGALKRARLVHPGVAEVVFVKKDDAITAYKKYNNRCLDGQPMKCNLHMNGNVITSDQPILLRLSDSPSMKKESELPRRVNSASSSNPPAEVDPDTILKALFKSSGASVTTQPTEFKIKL
# In short: (§1)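 Crude Jurkat lysate, prepared by Dounce homogenisation, was exposed to eight concentrations from 0.1 to 10 mM for 10 min at room temperature and then 3 min at 37 °C. Solubilisation used 0.8% NP40 with benzonase for 60 min at 4 °C, followed by ultracentrifugation and TMT labelling of the supernatant for LC-MS/MS. After vsn normalisation of intensities, each value is the fold change against the detergent-processed vehicle within each replicate, across three independent experiments.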
# UniProt Q9H9J4|Q9H9J4-2 = target: T2, UniProt Q9H9J4|Q9H9J4-2
# T2 sequence (whole entry): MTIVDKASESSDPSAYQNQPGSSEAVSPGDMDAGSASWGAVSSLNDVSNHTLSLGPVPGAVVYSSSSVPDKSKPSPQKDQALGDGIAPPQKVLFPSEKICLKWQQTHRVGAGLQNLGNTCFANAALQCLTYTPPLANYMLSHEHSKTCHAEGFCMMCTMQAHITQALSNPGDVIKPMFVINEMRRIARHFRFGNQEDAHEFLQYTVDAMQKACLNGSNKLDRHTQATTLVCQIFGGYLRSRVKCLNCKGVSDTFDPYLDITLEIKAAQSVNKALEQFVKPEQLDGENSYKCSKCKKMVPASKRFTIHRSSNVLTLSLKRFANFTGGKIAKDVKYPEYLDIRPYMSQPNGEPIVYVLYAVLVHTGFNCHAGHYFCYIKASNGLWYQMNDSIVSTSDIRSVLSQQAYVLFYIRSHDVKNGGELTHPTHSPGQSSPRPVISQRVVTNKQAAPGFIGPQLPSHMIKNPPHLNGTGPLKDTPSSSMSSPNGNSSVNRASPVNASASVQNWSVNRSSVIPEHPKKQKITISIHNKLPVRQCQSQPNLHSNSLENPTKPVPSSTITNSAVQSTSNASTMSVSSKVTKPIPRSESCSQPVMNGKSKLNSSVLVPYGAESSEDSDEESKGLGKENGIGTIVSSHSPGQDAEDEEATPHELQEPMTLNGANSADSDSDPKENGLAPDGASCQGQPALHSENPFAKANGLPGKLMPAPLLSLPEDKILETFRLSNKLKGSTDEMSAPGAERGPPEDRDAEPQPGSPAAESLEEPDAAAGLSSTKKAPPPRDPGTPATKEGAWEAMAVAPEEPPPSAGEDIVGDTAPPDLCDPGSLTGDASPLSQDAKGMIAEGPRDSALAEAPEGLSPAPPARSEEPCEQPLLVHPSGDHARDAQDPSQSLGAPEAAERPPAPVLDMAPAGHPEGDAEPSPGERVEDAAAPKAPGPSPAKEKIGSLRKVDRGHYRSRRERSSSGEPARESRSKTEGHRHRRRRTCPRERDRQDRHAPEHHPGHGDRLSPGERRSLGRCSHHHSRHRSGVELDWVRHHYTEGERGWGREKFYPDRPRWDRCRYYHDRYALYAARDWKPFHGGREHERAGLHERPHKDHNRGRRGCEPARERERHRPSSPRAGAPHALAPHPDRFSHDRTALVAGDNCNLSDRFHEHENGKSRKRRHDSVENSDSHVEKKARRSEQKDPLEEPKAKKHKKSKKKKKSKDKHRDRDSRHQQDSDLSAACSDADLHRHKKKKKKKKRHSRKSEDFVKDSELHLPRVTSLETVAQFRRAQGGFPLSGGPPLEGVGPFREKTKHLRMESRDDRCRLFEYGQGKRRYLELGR
# In short: as §1
# UniProt Q9NPJ3 = target: T3, UniProt Q9NPJ3
# T3 sequence (whole entry): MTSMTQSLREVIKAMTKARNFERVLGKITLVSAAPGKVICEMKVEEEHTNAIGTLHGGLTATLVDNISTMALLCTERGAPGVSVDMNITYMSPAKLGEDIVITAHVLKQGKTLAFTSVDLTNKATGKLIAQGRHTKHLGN
# In short: as §1
# [1] = target: T4, UniProt Q9NQ86-4|E9PBG3|Q9NQ86
# T4 sequence (whole entry): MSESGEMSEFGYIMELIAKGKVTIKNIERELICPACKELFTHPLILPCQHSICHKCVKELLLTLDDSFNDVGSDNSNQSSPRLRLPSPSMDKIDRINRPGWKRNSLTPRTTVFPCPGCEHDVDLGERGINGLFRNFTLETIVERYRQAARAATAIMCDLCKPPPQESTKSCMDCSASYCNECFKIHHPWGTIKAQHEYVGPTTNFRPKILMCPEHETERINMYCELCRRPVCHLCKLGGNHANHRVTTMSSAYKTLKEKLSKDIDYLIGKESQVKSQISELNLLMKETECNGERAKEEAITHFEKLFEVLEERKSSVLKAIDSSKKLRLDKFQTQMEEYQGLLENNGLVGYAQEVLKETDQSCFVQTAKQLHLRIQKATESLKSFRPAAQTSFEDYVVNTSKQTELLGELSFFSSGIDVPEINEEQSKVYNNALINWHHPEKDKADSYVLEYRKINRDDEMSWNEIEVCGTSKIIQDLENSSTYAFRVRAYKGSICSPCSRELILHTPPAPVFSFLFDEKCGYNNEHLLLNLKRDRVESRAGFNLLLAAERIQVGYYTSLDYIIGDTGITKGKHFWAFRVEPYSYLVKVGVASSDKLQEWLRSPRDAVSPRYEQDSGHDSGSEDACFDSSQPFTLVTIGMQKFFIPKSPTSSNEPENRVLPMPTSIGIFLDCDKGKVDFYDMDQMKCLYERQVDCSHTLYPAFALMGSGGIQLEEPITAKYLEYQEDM
# In short: as §1
# UniProt Q9NUS5 = target: T5, UniProt Q9NUS5
# T5 sequence (whole entry): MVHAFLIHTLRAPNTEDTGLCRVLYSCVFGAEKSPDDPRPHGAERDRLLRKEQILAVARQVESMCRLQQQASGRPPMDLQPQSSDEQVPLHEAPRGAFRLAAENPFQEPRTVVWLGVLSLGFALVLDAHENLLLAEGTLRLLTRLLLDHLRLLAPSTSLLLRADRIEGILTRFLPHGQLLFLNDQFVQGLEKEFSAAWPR
# In short: as §1
# [2] = target: T6, UniProt Q9NVH6|Q9NVH6-7|Q9NVH6-8
# T6 sequence (whole entry): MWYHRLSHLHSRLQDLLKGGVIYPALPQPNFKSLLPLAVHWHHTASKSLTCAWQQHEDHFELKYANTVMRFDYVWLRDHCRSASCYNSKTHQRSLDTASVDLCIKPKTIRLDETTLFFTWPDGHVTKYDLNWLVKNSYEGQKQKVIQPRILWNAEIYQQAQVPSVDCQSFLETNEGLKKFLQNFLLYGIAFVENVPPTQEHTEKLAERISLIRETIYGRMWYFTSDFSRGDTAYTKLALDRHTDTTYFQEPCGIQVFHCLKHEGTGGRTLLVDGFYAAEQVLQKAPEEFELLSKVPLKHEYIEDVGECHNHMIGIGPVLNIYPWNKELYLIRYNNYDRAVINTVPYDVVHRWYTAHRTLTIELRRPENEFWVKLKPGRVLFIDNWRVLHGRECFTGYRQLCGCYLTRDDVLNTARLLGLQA
# In short: as §1
# VRK1 = target: T7, VRK1 (UniProt Q99986)
# T7 sequence (whole entry): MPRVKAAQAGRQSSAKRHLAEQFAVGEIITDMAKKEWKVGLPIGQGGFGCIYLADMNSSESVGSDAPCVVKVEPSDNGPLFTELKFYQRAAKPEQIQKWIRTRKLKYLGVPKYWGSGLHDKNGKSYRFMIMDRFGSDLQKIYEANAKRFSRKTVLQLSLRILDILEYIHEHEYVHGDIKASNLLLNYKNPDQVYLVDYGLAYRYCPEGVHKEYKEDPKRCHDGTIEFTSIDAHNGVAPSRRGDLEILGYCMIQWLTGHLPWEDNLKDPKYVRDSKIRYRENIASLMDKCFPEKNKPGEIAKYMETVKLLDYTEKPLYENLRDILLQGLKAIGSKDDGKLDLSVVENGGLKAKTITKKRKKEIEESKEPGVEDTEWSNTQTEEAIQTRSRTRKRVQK
# In short: as §1
smiles,measurement,setting,value
Nc1ncnc2c1ncn2[C@@H]1O[C@H](COP(=O)(O)OP(=O)(O)NP(=O)(O)O)[C@@H](O)[C@H]1O [adenylyl imidodiphosphate],NP40-soluble protein abundance,UniProt Q9BY77|Q9BY77-2; concentration: 6mM,1.17 ± 0.016
same,NP40-soluble protein abundance,UniProt Q9BY77|Q9BY77-2; concentration: 8mM,1.24 ± 0.028
same,NP40-soluble protein abundance,UniProt Q9BY77|Q9BY77-2; concentration: 10mM,1.37 ± 0.081
same,NP40-soluble protein abundance,UniProt Q9H9J4|Q9H9J4-2; concentration: 1mM,1.02 ± 0.026
same,NP40-soluble protein abundance,UniProt Q9H9J4|Q9H9J4-2; concentration: 2mM,1.03 ± 0.035
same,NP40-soluble protein abundance,UniProt Q9H9J4|Q9H9J4-2; concentration: 4mM,1.01 ± 0.035
same,NP40-soluble protein abundance,UniProt Q9H9J4|Q9H9J4-2; concentration: 6mM,0.993 ± 0.011
same,NP40-soluble protein abundance,UniProt Q9H9J4|Q9H9J4-2; concentration: 8mM,1.03 ± 0.03
same,NP40-soluble protein abundance,UniProt Q9H9J4|Q9H9J4-2; concentration: 10mM,1.04 ± 0.04
same,NP40-soluble protein abundance,UniProt Q9NPJ3; concentration: 1mM,0.947 ± 0.014
same,NP40-soluble protein abundance,UniProt Q9NPJ3; concentration: 2mM,0.9081 ± 0.0059
same,NP40-soluble protein abundance,UniProt Q9NPJ3; concentration: 4mM,0.9 ± 0.028
same,NP40-soluble protein abundance,UniProt Q9NPJ3; concentration: 6mM,0.974 ± 0.062
same,NP40-soluble protein abundance,UniProt Q9NPJ3; concentration: 8mM,0.976 ± 0.032
same,NP40-soluble protein abundance,UniProt Q9NPJ3; concentration: 10mM,0.948 ± 0.076
same,NP40-soluble protein abundance,[1]; concentration: 1mM,0.952 ± 0.04
same,NP40-soluble protein abundance,[1]; concentration: 2mM,0.976 ± 0.047
same,NP40-soluble protein abundance,[1]; concentration: 4mM,0.994 ± 0.042
same,NP40-soluble protein abundance,[1]; concentration: 6mM,0.998 ± 0.017
same,NP40-soluble protein abundance,[1]; concentration: 8mM,1 ± 0.044
same,NP40-soluble protein abundance,[1]; concentration: 10mM,1.01 ± 0.023
same,NP40-soluble protein abundance,UniProt Q9NUS5; concentration: 1mM,0.96 ± 0.016
same,NP40-soluble protein abundance,UniProt Q9NUS5; concentration: 2mM,0.936 ± 0.051
same,NP40-soluble protein abundance,UniProt Q9NUS5; concentration: 4mM,0.963 ± 0.02
same,NP40-soluble protein abundance,UniProt Q9NUS5; concentration: 6mM,0.948 ± 0.012
same,NP40-soluble protein abundance,UniProt Q9NUS5; concentration: 8mM,0.938 ± 0.038
same,NP40-soluble protein abundance,UniProt Q9NUS5; concentration: 10mM,0.936 ± 0.041
same,NP40-soluble protein abundance,[2]; concentration: 1mM,0.969 ± 0.051
same,NP40-soluble protein abundance,[2]; concentration: 2mM,0.9817 ± 0.0096
same,NP40-soluble protein abundance,[2]; concentration: 4mM,0.984 ± 0.06
same,NP40-soluble protein abundance,[2]; concentration: 6mM,0.972 ± 0.065
same,NP40-soluble protein abundance,[2]; concentration: 8mM,0.985 ± 0.018
same,NP40-soluble protein abundance,[2]; concentration: 10mM,0.969 ± 0.046
same,NP40-soluble protein abundance,VRK1; concentration: 1mM,1.08 ± 0.036
same,NP40-soluble protein abundance,VRK1; concentration: 2mM,1.1 ± 0.078
same,NP40-soluble protein abundance,VRK1; concentration: 4mM,1.22 ± 0.03
same,NP40-soluble protein abundance,VRK1; concentration: 6mM,1.43 ± 0.061
same,NP40-soluble protein abundance,VRK1; concentration: 8mM,1.51 ± 0.11
same,NP40-soluble protein abundance,VRK1; concentration: 10mM,1.56 ± 0.1
